Results published in the supplement of paper PMC10849652.
The full data set covers some 7,900 targets. This sample favours those with a hit. About 0.6% of all pairs of compound and target were hits. A number with no mark means an inactive call.

Columns and labels:
Assay in all cases: log2 fold change, soluble protein after heating vs DMSO (PISA); higher = thermal stabilisation; K562 cells, 10 uM, 30 min; active = over 0.2 and 3.5 SD of the protein, either way, in both replicates (recomputed)
[1] = compound: CC1=C(C=C(C=C1)NC(=O)C2=CC(=CC=C2)C(C)(C)C#N)NC3=CC4=C(C=C3)N=CN(C4=O)C
In short: (§1)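 Values are thermal stability changes relative to control samples and are taken from duplicates. They are stated as log2 fold changes. Before quantification by TMTpro 16plex LC-MS/MS with equalised channel sums, K562 cells at 2×10^6 cells/mL were treated with 10 μM compound for 30 min, heated in aliquots for 3 min across 48°C-58°C, pooled, extracted in PBS with 0.5% NP-40 at 4°C, and centrifuged at 21,000xg for 90 min to give the soluble supernatant.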

[2] = compound: CC1=C(C=C(C=C1)NC(=O)C2=CC(=CC=C2)N(C)C)NC(=O)C3=CC=C(C=C3)O
In short: as §1

[3] = compound: CC1=CC=C(C=C1)SC2=C3C=C(SC3=CN=C2)C(=O)N
In short: as §1

[4] = compound: CC1=NC(=CC=C1)C2=C(N=C(N2)C(C)(C)C)C3=CC4=NC=CN=C4C=C3
In short: as §1

[5] = compound: CCCCN(Cc1ccc(C(=O)NO)cc1)C(=O)Nc1ccccc1 [Nexturastat A]
In short: as §1

[6] = compound: CCCS(=O)(=O)Nc1ccc(F)c(C(=O)c2c[nH]c3ncc(-c4ccc(Cl)cc4)cc23)c1F [vemurafenib]
In short: as §1

[7] = compound: CCCS(=O)(=O)Nc1ccc(F)c(C(=O)c2c[nH]c3ncc(Cl)cc23)c1F
In short: as §1

[8] = compound: CCCc1cc(C)[nH]c(=O)c1CNC(=O)c1cc(-c2ccnc(N3CCN(C)CC3)c2)cc2c1cnn2C(C)C
In short: as §1

[9] = compound: CCN(CC)Cc1ccc2cc(COC(=O)Nc3ccc(C(=O)NO)cc3)ccc2c1 [givinostat]
In short: as §1

[10] = compound: CCN(CCCOc1ccc2c(Nc3cc(CC(=O)Nc4cccc(F)c4)[nH]n3)ncnc2c1)CCOP(=O)(O)O [barasertib]
In short: as §1

Sequence of UniProt O43934 (O43934 whole entry, looked up): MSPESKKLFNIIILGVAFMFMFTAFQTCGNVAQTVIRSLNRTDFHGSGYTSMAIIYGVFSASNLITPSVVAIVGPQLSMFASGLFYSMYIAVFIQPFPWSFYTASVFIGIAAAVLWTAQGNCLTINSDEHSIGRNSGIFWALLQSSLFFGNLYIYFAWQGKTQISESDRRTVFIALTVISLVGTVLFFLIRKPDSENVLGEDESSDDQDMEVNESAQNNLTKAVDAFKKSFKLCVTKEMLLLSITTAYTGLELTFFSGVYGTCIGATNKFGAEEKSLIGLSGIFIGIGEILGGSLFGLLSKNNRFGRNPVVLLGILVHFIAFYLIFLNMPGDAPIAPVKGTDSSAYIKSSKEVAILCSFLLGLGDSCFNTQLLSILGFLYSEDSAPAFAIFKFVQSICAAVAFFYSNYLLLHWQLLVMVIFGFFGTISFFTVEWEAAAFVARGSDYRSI
Sequence of UniProt Q9P244 (Q9P244 whole entry, looked up): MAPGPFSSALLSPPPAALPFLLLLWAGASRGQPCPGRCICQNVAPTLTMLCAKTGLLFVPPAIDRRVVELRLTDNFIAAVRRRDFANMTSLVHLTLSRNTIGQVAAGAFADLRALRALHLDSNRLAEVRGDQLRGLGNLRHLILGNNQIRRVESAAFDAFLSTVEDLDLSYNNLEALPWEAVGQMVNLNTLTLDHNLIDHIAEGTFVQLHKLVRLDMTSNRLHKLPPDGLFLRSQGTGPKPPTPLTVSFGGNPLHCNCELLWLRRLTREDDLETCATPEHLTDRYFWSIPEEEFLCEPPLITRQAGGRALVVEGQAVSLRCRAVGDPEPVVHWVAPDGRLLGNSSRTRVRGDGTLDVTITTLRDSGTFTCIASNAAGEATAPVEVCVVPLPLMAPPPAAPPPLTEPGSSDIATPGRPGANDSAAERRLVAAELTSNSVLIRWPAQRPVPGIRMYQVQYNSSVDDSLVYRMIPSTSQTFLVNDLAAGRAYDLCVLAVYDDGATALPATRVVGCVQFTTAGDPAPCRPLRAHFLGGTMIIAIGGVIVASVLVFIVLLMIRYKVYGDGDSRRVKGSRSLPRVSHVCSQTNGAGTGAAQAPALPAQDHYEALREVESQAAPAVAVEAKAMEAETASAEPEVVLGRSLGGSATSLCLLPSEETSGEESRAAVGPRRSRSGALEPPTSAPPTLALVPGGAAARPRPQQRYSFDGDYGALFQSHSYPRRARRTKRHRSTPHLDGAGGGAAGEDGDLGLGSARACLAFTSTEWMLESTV
Sequence of UniProt Q12906 (Q12906 whole entry, looked up): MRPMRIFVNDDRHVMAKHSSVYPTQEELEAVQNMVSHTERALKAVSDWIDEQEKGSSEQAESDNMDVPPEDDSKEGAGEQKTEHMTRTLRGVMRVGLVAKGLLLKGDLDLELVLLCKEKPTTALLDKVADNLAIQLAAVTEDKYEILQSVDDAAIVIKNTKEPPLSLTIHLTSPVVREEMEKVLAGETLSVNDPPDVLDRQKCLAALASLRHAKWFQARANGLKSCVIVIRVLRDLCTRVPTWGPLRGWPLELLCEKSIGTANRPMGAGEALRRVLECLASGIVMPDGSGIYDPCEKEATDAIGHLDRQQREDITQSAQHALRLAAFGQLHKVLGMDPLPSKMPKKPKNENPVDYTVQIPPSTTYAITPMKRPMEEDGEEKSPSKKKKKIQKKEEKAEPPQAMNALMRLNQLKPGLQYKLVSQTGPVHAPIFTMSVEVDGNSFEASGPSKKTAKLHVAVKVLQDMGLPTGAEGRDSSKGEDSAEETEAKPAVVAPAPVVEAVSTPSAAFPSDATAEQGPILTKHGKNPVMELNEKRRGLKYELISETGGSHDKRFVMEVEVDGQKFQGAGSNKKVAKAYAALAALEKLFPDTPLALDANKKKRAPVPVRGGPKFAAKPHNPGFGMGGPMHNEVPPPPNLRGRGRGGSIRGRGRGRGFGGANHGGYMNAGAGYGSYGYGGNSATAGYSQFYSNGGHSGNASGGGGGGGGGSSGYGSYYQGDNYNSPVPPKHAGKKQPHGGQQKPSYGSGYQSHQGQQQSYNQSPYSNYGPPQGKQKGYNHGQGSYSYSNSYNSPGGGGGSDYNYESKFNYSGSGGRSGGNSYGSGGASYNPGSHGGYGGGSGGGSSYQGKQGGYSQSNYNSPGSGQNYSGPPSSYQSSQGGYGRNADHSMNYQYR
Sequence of UniProt Q71SY5 (Q71SY5 whole entry, looked up): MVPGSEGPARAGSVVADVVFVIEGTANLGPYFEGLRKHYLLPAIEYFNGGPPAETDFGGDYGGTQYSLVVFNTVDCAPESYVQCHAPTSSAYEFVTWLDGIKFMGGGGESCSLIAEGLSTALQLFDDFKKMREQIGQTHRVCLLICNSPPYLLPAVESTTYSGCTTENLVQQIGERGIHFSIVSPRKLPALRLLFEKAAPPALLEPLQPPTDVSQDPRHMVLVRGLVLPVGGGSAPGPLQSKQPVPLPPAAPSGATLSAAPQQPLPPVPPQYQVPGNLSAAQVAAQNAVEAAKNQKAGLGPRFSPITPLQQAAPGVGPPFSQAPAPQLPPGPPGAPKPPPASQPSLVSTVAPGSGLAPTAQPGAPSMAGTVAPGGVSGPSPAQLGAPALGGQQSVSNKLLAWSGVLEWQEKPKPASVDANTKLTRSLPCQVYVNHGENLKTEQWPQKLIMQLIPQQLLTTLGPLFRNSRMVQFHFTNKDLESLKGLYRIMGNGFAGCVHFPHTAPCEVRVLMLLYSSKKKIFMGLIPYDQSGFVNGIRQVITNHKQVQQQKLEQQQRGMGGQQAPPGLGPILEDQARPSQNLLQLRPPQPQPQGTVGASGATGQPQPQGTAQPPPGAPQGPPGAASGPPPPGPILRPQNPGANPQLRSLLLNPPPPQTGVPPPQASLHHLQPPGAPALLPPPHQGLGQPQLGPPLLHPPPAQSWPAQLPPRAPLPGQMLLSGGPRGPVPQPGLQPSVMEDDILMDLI
Sequence of UniProt Q16539 (Q16539 whole entry, looked up): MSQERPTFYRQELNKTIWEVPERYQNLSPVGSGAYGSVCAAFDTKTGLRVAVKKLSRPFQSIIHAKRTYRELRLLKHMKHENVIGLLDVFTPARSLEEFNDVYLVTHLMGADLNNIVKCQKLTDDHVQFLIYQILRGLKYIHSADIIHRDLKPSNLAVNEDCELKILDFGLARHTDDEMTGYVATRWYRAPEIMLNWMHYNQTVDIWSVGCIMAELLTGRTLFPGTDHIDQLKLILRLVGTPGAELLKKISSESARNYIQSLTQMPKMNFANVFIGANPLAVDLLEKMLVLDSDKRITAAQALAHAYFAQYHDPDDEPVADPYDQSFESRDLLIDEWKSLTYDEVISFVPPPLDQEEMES
Sequence of UniProt O43318 (O43318 whole entry, looked up): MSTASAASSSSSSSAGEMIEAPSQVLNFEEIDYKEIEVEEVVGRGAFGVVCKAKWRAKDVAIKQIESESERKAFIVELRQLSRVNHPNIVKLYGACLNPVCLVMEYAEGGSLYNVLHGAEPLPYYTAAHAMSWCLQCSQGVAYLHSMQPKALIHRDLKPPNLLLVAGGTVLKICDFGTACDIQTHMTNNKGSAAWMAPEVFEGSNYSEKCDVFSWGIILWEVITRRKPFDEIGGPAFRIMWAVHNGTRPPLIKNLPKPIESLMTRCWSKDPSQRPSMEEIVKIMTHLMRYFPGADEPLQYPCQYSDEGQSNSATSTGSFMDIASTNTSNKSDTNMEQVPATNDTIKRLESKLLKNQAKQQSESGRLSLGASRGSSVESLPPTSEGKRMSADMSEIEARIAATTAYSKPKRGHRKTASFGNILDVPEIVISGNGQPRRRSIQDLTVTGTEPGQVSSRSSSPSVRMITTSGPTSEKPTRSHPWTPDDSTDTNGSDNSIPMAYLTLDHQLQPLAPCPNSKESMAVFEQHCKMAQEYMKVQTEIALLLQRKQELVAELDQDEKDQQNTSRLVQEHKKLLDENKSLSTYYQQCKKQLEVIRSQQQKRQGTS
Sequence of UniProt Q9BPX6 (Q9BPX6 whole entry, looked up): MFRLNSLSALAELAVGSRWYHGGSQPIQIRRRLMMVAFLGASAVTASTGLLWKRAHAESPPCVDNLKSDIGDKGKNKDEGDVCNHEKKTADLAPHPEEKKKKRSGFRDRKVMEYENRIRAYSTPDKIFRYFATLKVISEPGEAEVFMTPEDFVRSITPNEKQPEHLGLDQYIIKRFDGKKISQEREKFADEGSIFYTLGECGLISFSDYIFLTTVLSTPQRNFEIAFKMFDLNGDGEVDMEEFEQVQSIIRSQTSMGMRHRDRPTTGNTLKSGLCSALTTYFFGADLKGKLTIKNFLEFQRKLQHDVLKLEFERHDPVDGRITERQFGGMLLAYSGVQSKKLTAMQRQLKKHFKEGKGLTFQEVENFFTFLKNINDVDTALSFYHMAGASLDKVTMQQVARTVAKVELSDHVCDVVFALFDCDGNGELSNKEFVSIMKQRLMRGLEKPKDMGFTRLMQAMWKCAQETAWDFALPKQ
Sequence of UniProt Q8TBB5 (Q8TBB5 whole entry, looked up): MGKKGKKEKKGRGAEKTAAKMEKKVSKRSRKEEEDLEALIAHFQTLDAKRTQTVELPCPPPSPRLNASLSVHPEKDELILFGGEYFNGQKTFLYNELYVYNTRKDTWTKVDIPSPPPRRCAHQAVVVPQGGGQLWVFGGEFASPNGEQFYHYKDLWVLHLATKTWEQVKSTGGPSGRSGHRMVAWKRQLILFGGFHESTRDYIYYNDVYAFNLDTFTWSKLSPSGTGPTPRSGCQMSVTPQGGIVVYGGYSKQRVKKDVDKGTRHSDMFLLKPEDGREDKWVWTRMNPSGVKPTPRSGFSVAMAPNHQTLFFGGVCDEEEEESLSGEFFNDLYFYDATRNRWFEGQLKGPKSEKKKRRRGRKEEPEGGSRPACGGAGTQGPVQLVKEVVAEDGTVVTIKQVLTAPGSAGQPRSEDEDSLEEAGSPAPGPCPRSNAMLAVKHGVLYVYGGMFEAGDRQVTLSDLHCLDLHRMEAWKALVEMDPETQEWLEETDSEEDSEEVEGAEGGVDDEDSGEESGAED
Sequence of UniProt Q96A72 (Q96A72 whole entry, looked up): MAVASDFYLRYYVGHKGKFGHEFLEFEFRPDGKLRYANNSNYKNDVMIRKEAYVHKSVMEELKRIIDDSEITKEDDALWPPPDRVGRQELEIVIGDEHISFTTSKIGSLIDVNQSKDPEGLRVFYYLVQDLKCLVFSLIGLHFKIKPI

Row | Target | log2 fold change [1] | log2 fold change [2] | log2 fold change [3] | log2 fold change [4] | log2 fold change [5] | log2 fold change [6] | log2 fold change [7] | log2 fold change [8] | log2 fold change [9] | log2 fold change [10]
1 | INTS5 (UniProt Q6P9B9) | 0.091 | -0.061 | 0.026 | 0.042 | 0.01 | 0.087 | 0.074 | 0.122 | 0.038 | 0.015
2 | KLHDC4 (UniProt Q8TBB5) | -0.027 | -0.003 | -0.007 | -0.092 | 0.18 | 0.096 | 0.076 | -0.223 | -0.011 | 0.028
3 | LRRFIP1 (UniProt Q32MZ4) | -0.024 | 0.003 | -0.012 | -0.01 | 0.005 | -0.019 | -0.027 | -0.002 | 0.014 | 0.004
4 | MAP1LC3B2 (UniProt A6NCE7) | 0.021 | -0.034 | -0.029 | 0.04 | -0.028 | 0.088 | 0.01 | 0.041 | 0.038 | 0
5 | MAGOHB (UniProt Q96A72) | -0.002 | -0.062 | 0.008 | 0.067 | -0.026 | 0.037 | 0.04 | -0.069 | 0.003 | 0.007
6 | KPNB1 (UniProt Q14974) | 0.049 | -0.041 | 0 | -0.015 | 0.119 | 0.07 | 0.076 | 0.052 | 0.085 | 0.02
7 | KCTD2 (UniProt Q14681) | -0.421 | 0.087 | -0.343 | -0.084 | 0.072 | -0.164 | -0.468 | -0.163 | 0.078 | 0.018
8 | MAP4 isoform 5 (UniProt P27816) | 0.013 | 0.055 | -0.173 | – | 0.105 | – | -0.01 | -0.161 | -0.028 | -0.114
9 | MAML1 (UniProt Q92585) | -0.05 | -0.035 | – | 0.199 | 0.039 | 0.038 | – | – | 0.299 | –
10 | KLHL18 (UniProt O94889) | -0.068 | -0.009 | 0.003 | – | -0.099 | -0.05 | -0.051 | 0.06 | -0.049 | 0.11
11 | ILF3 isoform 7 (UniProt Q12906) | 0.028 | -0.068 | -0.087 | -0.036 | 0.146 | -0.036 | -0.1 | 0.102 | -0.017 | -0.125
12 | IGFBP3 isoform 2 (UniProt P17936) | -0.187 | – | 0.1 | 0.205 | 0.204 | 0.031 | 0.076 | – | – | –
13 | MAP3K7 (UniProt O43318) | -0.008 | -0.039 | 0.041 | 0.019 | 0.027 | 0.042 | 0.074 | 0.008 | 0.093 | 0.079
14 | IL10RB (UniProt Q08334) | 0.19 | – | -0.012 | -0.17 | 0.082 | -0.004 | 0.018 | – | 0.088 | 0.063
15 | MFSD1 isoform 6 (UniProt Q9H3U5) | 0.056 | -0.008 | -0.046 | – | -0.106 | -0.053 | -0.059 | 0.021 | 0.008 | 0.041
16 | LARP1 (UniProt Q6PKG0) | 0.01 | 0.032 | -0.035 | 0.029 | 0.142 | -0.033 | -0.03 | 0.046 | 0.012 | -0.006
17 | IP6K1 (UniProt Q92551) | 0.443 | 0.022 | – | – | 0.232 | – | -0.015 | 0.068 | -0.008 | 0.259

Row | Target | log2 fold change [1] | log2 fold change [2] | log2 fold change [3] | log2 fold change [4] | log2 fold change [5] | log2 fold change [6] | log2 fold change [7] | log2 fold change [8] | log2 fold change [9] | log2 fold change [10]
18 | MFGE8 (UniProt Q08431) | 0.034 | -0.027 | -0.122 | -0.061 | 0.161 | -0.028 | -0.124 | 0.019 | -0.004 | -0.057
19 | LEO1 (UniProt Q8WVC0) | -0.086 | -0.113 | 0 | -0.075 | 0.109 | -0.025 | 0.033 | 0.029 | 0.118 | 0.032
20 | MED25 isoform 3 (UniProt Q71SY5) | -0.033 | 0.022 | -0.012 | -0.014 | – | 0.141 | 0.05 | -0.083 | 0.105 | 0.019
21 | LRBA, A0A494BZW2 | -0.082 | 0.06 | -0.048 | 0.078 | -0.264 | – | 0.272 | 0.038 | 0.264 | 0.026
22 | ITGA2B (UniProt P08514) | -0.071 | 0.064 | -0.058 | -0.052 | 0.121 | -0.105 | 0.134 | – | 0.09 | –
23 | LPIN3 isoform 2 (UniProt Q9BQK8) | -0.152 | 0.005 | -0.04 | – | -0.014 | -0.001 | -0.069 | -0.014 | -0.006 | -0.054
24 | MFSD11 (UniProt O43934) | -0.171 | – | 0.038 | 0.013 | -0.097 | -0.012 | 0.039 | -0.02 | – | 0.013
25 | LRFN1 (UniProt Q9P244) | 0.052 | 0.076 | 0.02 | -0.101 | 0.241 | -0.031 | 0.054 | – | -0.025 | 0.037
26 | MICU1 isoform 3 (UniProt Q9BPX6) | -0.002 | 0.052 | -0.003 | -0.028 | 0.117 | -0.049 | 0.042 | -0.001 | 0 | 0.012
27 | LUM (UniProt P51884) | -0.011 | 0.403 | 0.042 | 0.061 | -0.008 | 0.069 | -0.266 | – | -0.108 | –
28 | LAMP2 (UniProt P13473) | 0 | 0.093 | -0.043 | 0.066 | -0.104 | 0.05 | 0.048 | -0.028 | -0.02 | 0.007
29 | MAPK14 (UniProt Q16539) | 1.62 (active) | 0.615 | 0.111 | 0.022 | – | 0.059 | 0.339 | 0.002 | 0.03 | -0.029
30 | LYN isoform 2 (UniProt P07948) | 0.056 | – | -0.079 | -0.079 | 0.376 | 0.095 | -0.296 | – | -0.168 | –
31 | MED22 (UniProt Q15528) | -0.023 | 0.034 | – | 0.015 | -0.033 | 0.043 | – | 0.014 | 0.117 | 0.028
32 | MED12 isoform 2 (UniProt Q93074) | 0.034 | -0.202 | -0.015 | -0.09 | 0.012 | – | 0.071 | 0.023 | 0.106 | -0.135
33 | LMBRD1 (UniProt Q9NUN5) | 0.073 | 0.02 | 0.023 | – | -0.034 | -0.101 | -0.057 | -0.077 | 0.05 | -0.039
